Source: PubChem BioAssay
CYP2C19 inhib = human CYP2C19 inhibition; AID 778; inhibition, % at 5 µM; hit rate 21% among 96,000; CYP2C19 Supersomes, luciferin-H EGE luminescence, 30 min; P33261;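 active = CYP2C19 inhibition above a set limit at 5 µM in the primary screen, cut at about 50% in these data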
Target sequence (P33261 whole entry, looked up): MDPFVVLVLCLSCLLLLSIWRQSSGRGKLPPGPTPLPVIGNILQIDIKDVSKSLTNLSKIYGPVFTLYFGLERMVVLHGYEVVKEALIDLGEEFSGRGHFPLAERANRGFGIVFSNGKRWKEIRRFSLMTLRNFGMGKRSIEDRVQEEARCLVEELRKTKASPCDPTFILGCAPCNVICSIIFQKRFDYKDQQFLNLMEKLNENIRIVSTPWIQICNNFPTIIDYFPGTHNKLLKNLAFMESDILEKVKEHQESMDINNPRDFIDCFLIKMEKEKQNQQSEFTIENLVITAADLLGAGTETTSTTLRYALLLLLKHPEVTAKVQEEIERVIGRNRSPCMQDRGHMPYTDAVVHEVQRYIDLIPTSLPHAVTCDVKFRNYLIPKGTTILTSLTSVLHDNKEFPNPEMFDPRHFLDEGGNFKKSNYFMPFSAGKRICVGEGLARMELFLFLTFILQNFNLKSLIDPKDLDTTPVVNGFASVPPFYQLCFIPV
CYP2C9 act = increases human cytochrome P450 2C9 activity; P11712; recombinant CYP2C9, luciferin-H conversion, luminescence; stronger effect = higher value; factor 1 = untreated enzyme, 0 = blocked; activation factor at 5 µM; hit rate 1.4% among 96,000; AID 1024;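 active = activation factor of 2 or more for CYP2C9 at a 5 µM dose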
CYP2C19 act = activators of human cytochrome P450 2C19 | 96,000 tested, under 10 active | recombinant CYP2C19, luciferin-H EGE luminescence; stronger effect = higher value; 0 = fully inhibited enzyme, 1 = untreated enzyme | activation factor at 5 µM | P33261;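 active = activation factor of at least 2 at 5 µM in the primary screen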
Measles CPE = protection of cells from measles virus; hit rate 1.5% among 140,000; Measles virus-infected cells, CPE protection, absorbance; AID 841; protection (pct of control), % at 4 µM; in the data active = protection mostly above about 24%, no sharp cut-off; inactive = mostly below about 26%
CYP2C9 inhib = human CYP2C9 inhibition. P11712. CYP2C9 Supersomes, luciferin-H conversion, luminescence. inhibition, % at 5 µM. hit rate 20% among 96,000. AID 777;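 active = blocking of liver enzyme CYP2C9 beyond about 50% at 5 µM, limit read from the data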
A number is an active result; 0 = inactive; - = no result given. A selection: hits, their analogues and other compounds. The true share with any hit is near 22%.

SMILES | CYP2C19 inhib | CYP2C9 act | CYP2C19 act | Measles CPE | CYP2C9 inhib
O=C(N/C=C/c1ccc(Cl)cc1)NCc1ccc(Cl)cc1 | 0 | 0 | 0 | 0 | 0
CCCOC(=O)c1ccc(NC(=O)CCC(=O)OCC)cc1 | 64 | 0 | 0 | 0 | 59
Cc1cccc(/C=C2/C(=O)/C(=C/c3ccccc3C)C3CCC2N3C)c1 (configuration not stated) | 0 | 0 | 0 | 0 | 0
O=C(O)c1ccccc1NCc1ccncc1 | 0 | 0 | 0 | 0 | 76
O=C(CCCCCn1c(=O)[nH]c2ccsc2c1=O)NCc1cccs1 | 0 | 0 | 0 | 0 | 80.8
CC(=O)N1CCC(=NNC(=O)c2cccs2)CC1 | - | - | - | 0 | -
COc1c2c(cc3oc(C)cc(=O)c13)OC(C(C)(C)OC1OC(CO)C(O)C(O)C1O)C2 (configuration not stated) | - | - | - | 0 | -
Cc1ccc(Cc2nc(-c3cccnc3)no2)cc1 | - | - | - | 0 | -
O/N=C/c1cn(-c2ccccc2)nc1-c1ccc2c(c1)OCCO2 | 0 | 0 | 0 | 0 | 53
Cc1[nH]cnc1CSCc1ccc(F)cc1 | - | - | - | 0 | -
Cc1ccc(NCc2nnc(SCC(=O)Nc3ccccc3)n2CC2CCCO2)c(C)c1 (configuration not stated) | 52.3 | 0 | 0 | 0 | 0
CCOC(=O)c1ccc(NC(=O)c2cc(S(=O)(=O)N3CCOCC3)ccc2O)cc1 | 0 | 0 | 0 | 0 | 0
CCCCOc1ccc(/C=N/NC(=S)Nc2cccc(C)c2C)cc1 | 0 | 0 | 0 | 0 | 0
COC(=O)c1nn(-c2ccccc2)nc1-c1nn(-c2ccccc2)nc1C(=O)OC | 61 | 0 | 0 | 0 | 86
COC(=O)C1=C(N)c2ccccc2C1(C#N)c1ccccc1 (configuration not stated) | 0 | 0 | 0 | 0 | 0
CCOc1ccc(NC(=O)c2cnsn2)cc1 | 62 | 0 | 0 | 0 | 0
Cc1sc(NC(=O)C2C3CCC(O3)C2C(=O)O)nc1-c1ccc(CC(C)C)cc1 (configuration not stated) | - | - | - | 0 | -
c1ccc(-c2nc(NCC3CCCO3)c3ccccc3n2)nc1 (configuration not stated) | 0 | 0 | 0 | 0 | 0
Cc1ccc2c(c1)c1c3n2CCCN(Cc2ccccc2)C3CCC1 (configuration not stated) | 60.6 | 0 | 0 | 0 | 0
Cc1ccc(CNS(=O)(=O)NCc2ccccc2)cc1 | 77 | 0 | 0 | 0 | 0
O=C(Nc1nccs1)C1C2/C=C\CCCCC21 (configuration not stated) | 0 | 0 | 0 | 0 | 0
CC(C)NC(=O)CSc1nc2ccccc2n1CC(=O)N1CCc2ccccc21 | 72 | 0 | 0 | 0 | 95
COc1ccc(C2CC(c3ccc(OC)cc3)n3nc(NC(=O)c4cccs4)nc3N2)cc1 (configuration not stated) | 0 | 0 | 0 | 0 | 0
CCCC(=O)Nc1ccc(NC(=O)c2ccccn2)cn1 | 0 | 0 | 0 | 0 | 0
O=c1c(-c2ccnn2-c2cccc(Cl)c2)cnc2n1CCS2 | 91 | 0 | 0 | 0 | 0
SMILES | CYP2C19 inhib | CYP2C9 act | CYP2C19 act | Measles CPE | CYP2C9 inhib
O=C(c1ccco1)c1cn(CC(=O)N2CCCc3ccccc32)c2ccccc12 | 98 | 0 | 0 | 0 | 100
O=C(CN1CCCCC1)Nc1cccc(Oc2ccccc2)c1 | 77 | 0 | 0 | 0 | 90
O=C(Nc1ccc(F)cc1)c1ccc(-n2ccnc2)nc1 | 100.4 | 0 | 0 | 0 | 95.6
O=C(c1ccc2c(c1)OCO2)N1CCN=C1SCc1cccnc1 | 76 | 0 | 0 | 0 | 67
O=C(CN(Cc1ccccc1)S(=O)(=O)c1ccccc1)N/N=C/c1ccc([N+](=O)[O-])cc1 | - | - | - | 0 | -
CSc1nc(C)c(C(=O)Nc2ccccc2)c(C)c1C#N | 73 | 0 | 0 | 0 | 0
COc1ccc(NC(=O)C(c2cc3c(cc2[N+](=O)[O-])OCO3)N(C)c2ccccc2)cc1 (configuration not stated) | - | - | - | 0 | -
O=C(NCC1CCCO1)Nc1ccc(Cl)cc1 (configuration not stated) | 0 | 0 | 0 | 0 | 0
COc1ccc2c(c1)c1ncn(Cc3ccco3)c(=O)c1n2C | 75.0 | 0 | 0 | 0 | 71.8
CCCCn1c(CNC(C)=O)nc2ccccc21 | 0 | 0 | 0 | 0 | 0
COc1ccccc1NS(=O)(=O)c1ccc(NC(=O)c2nc3nc(C)cc(C(F)F)n3n2)cc1 | 0 | 0 | 0 | 0 | 61
NC(=O)C1CCN(CCC(=O)Nc2ccc(Br)cc2)CC1 | - | - | - | 0 | -
O=C1CN(C(=O)OCc2ccccc2)c2ccccc2N1 | 69.3 | 0 | 0 | 0 | 0
O=C1CCc2cc(S(=O)(=O)NC(C(=O)NCc3cccnc3)c3ccccc3)ccc2N1 (configuration not stated) | 0 | 0 | 0 | 0 | 0
